D2 ag-1 – agonists of human D2 dopamine receptor (beta-arrestin); P14416; DiscoveRx PathHunter D2 beta-arrestin, luminescence, 90 min; 100% = 57 uM dopamine signal; activation, % (no concentration beside the values); actives 0.084% (n = 360,000); AID 624465; in the data active = activation above about 40%; inconclusive = between about 15% and that limit
Target sequence (P14416 whole entry, looked up): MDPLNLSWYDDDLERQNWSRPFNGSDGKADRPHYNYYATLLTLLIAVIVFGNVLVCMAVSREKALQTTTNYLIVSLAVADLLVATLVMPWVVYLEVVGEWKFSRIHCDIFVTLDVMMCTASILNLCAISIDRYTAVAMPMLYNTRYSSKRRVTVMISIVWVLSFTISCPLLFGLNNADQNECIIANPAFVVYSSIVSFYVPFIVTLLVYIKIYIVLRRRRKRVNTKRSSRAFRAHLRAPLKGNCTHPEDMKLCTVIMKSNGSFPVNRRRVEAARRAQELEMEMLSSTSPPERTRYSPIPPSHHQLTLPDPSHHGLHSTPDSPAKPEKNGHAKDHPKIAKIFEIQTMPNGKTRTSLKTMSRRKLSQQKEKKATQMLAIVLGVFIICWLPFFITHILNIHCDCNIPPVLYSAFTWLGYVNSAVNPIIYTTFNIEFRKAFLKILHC
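Agonist mode: compounds alone added to overnight-plated D2 PathHunter cells for 90 min at 37 C, with 57 uM final dopamine (EC100) defining full response. Beta-arrestin recruitment detected by chemiluminescent reagent, read after 1 h at ambient temperature.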
D2 ag-2 – activates the human D2 dopamine receptor; P14416; HEK293 T-REx D2 cells, calcium flux agonist mode; activation, % at 2 µM; actives 0.53% (n = 340,000);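 active = activation over 3 SD above normal in the single-dose calcium agonist read, cut at about 30% in these data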
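HEK293 Trex D2 cells, tetracycline-induced, o/n 30 C 5% CO2; no-wash Ca dye, RT 30–90 min; 10-cycle baseline, 23 nl cpd added, kinetic Ca read 180 s; agonist hits = positive Ca response.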
D2 PAM-1 – human D2 receptor positive allosteric modulation | P14416 | DiscoveRx D2 beta-arrestin cells, luminescence, 90 min; 100% = 57 uM dopamine signal | potentiation, % (no concentration beside the values) | actives 0.23% (n = 360,000) | AID 624464; in the data active = potentiation above about 50%; inconclusive = mostly about 30% to 49%
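PathHunter beta-arrestin assay in DiscoveRx D2 cells. Compounds were added with an EC20 of dopamine (50 nM final) for 90 min at 37 deg C. Luminescence was read 1 h after detection reagent, with 57 uM dopamine as the EC100 control.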
D2 antagonist – D2 dopamine receptor (human) antagonism; P14416; inhibition, % at 10 µM; AID 485344; HEK293 TREx D2 cells, calcium flux, dopamine EC80; actives 2% (n = 340,000); in the data active = inhibition above about 30%; inactive = below that, where a call was filed
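Calcium mobilization kinetics were recorded at 1 s intervals in tetracycline-induced HEK293 T-REx D2 cells, first for 180 s after compound addition and then 180 s after EC80 dopamine.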
D2 PAM-2 – positively modulates the human D2 dopamine receptor allosterically | potentiation, % at 10 µM | HEK293 T-REx D2, calcium flux, EC20 dopamine potentiation | P14416 | actives 0.34% (n = 340,000);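 active = potentiation over 3 SD above the plate norm, cut at about 30% in these data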
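Tetracycline-induced Hek293 Trex D2 cells, force-coupled to calcium, loaded with no-wash calcium dye. Compound added with 180 s kinetic read for agonism, then EC20 dopamine and a further 180 s read for potentiation.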
Of the large screens only hits and unclear results are named; the others gave an inactive call. An excerpt weighted towards active compounds, which were near 2.4% of everything screened.

CS(=O)(=O)c1ccc(NCC2CCCO2)c([N+](=O)[O-])c1 (stereo not drawn)	D2 PAM-2 125.3
Cc1ccc(C(=O)NNC(=S)NC(=O)c2ccc(Cl)cc2Cl)cc1	D2 ag-2 70
COc1ccc(CN2CCc3ccccc3C2)c(OC)c1	none
COCCCN1CCN(C2Cc3ccccc3Sc3ccc(Cl)cc32)CC1 (stereo not drawn)	D2 antagonist 107.0
O=C(NC1CCCC1)c1ccc(CS(=O)(=O)Cc2ccccc2F)o1	none
Cc1ccc(NC2=C(Cl)C(=O)c3ccccc3C2=O)cc1	none
O=C1Nc2ccccc2C(=O)N2c3ccccc3NC(=O)C12 (stereo not drawn)	none (no result: D2 ag-2, D2 antagonist, D2 PAM-2)
CC(C)N(Cc1cc2ccccc2[nH]c1=O)C(=O)c1cccc([N+](=O)[O-])c1	none
CCCN(CC(=O)Nc1ccccc1C)C(=O)c1ccc(S(=O)(=O)N2CCCC2)cc1	D2 antagonist 30
O=C1CC(N2CCOCC2)C(=O)N1Cc1ccc(N2CCCC2=O)cc1 (stereo not drawn)	none
Cc1cccc(CN2CCN(c3ccccn3)CC2)c1	D2 ag-1 46, D2 PAM-1 92 (no result: D2 ag-2, D2 antagonist, D2 PAM-2)
CCOC(=O)c1cc(C)n(CC2CCC(C(=O)Nc3cccc(C(C)=O)c3)CC2)c1C (stereo not drawn)	none (no result: D2 ag-1, D2 PAM-1, D2 antagonist)
Cc1ccc(-c2nn(-c3ccccc3Cl)cc2C(=O)NCC2CCCO2)cc1 (stereo not drawn)	D2 antagonist 31
COc1ccc2nc(NC(=O)C3CCN(S(=O)(=O)c4cnc[nH]4)CC3)sc2c1	D2 antagonist 32.3
CC(=O)Nc1ccc(N/C=C2/CCCC2=O)cc1	none
CC(=O)N1CCc2cc(S(=O)(=O)N3CCc4ccccc43)ccc21	none
Brc1ccccc1OCCCN1CCOCC1	none
Cc1c(Cl)cccc1NS(=O)(=O)c1ccccc1	none (no result: D2 ag-2, D2 antagonist, D2 PAM-2)
COC(=O)c1sccc1NC(=S)N1CCC(C(N)=O)CC1	D2 antagonist 36
CCc1cc(=O)oc2cc(C)cc(OCC(=O)NC(Cc3ccc(Cl)cc3)C(=O)O)c12 (stereo not drawn)	none (no result: D2 ag-2, D2 antagonist)
CCOc1ccc(NC(=O)CCn2c(=O)[nH]c3ccsc3c2=O)cc1	D2 PAM-2 36.5
Cc1cccc(NC(=O)Cn2nnc(C(=O)Nc3ccccc3Br)c2N)c1C	none (no result: D2 ag-1, D2 PAM-1, D2 antagonist)
Cc1cccc(C)c1NS(=O)(=O)c1ccc2c(c1)C(=O)c1ccccc1C2=O	D2 PAM-1 59.5
CCCOC(=O)c1cccc(Nc2nc(CCC)cc(=O)[nH]2)c1	none (no result: D2 ag-1, D2 PAM-1, D2 antagonist)
Cc1c(C(=O)Nc2ccc(F)c(F)c2)oc2ccc(S(=O)(=O)N(C)C3CCCCC3)cc12	none (no result: D2 ag-1, D2 PAM-1, D2 antagonist)
C=CCn1c(SCC(=O)Nc2sccc2C#N)nc2sc(C)c(C)c2c1=O	D2 antagonist 32
Cc1c(C(=O)N(C)C)sc2c1c(=O)n(-c1ccc(Cl)c(Cl)c1)c(=O)n2Cc1ccc(F)cc1	none (no result: D2 ag-1, D2 ag-2, D2 PAM-1, D2 antagonist)
COc1ccccc1NC(=O)C(=O)NCC(c1cccnc1)N1CCc2ccccc2C1 (stereo not drawn)	none (no result: D2 ag-1, D2 PAM-1, D2 antagonist)
COc1ccccc1CNC(=O)C(C)n1c(=O)cc(-c2ccccc2)c2c(C)nn(C)c21 (stereo not drawn)	none (no result: D2 ag-1, D2 PAM-1, D2 antagonist)
Cc1ccc(N2C(=O)C(CC(=O)Nc3ccc(F)cc3)N(CCC3=CCCCC3)C2=O)cc1 (stereo not drawn)	none (no result: D2 ag-1, D2 PAM-1, D2 antagonist)
CCOc1ccccc1/C=C/c1onc(C)c1S(=O)(=O)N1CCC(C(=O)N(CC)CC)CC1	D2 antagonist 56
COc1ccc(NC2=Nc3ccccc3CC2)cc1	D2 antagonist 46
CCn1c(=O)cc(SCC(=O)NCc2ccc(OC)cc2OC)c2ccccc21	none (no result: D2 ag-1, D2 PAM-1, D2 antagonist)
COc1ccc(OC)c(-n2nnnc2SCC(=O)Nc2ccccc2OC)c1	D2 antagonist 31.1
Cc1ccc(S(=O)(=O)Nc2cccc(C(=O)NCCN3CCOCC3)c2)cc1F	none
Oc1c(C(c2ccccc2)N2CCC3(CC2)OCCO3)sc2nc(-c3ccco3)nn12 (stereo not drawn)	none (no result: D2 ag-1, D2 PAM-1, D2 antagonist)
CC(=O)Oc1ccc(Oc2ccc(-c3noc(C)n3)cc2)cc1	D2 PAM-2 33
O=C(N/N=C/c1ccc(N2CCOCC2)s1)c1ccccc1Cl	none
COc1ccc(S(=O)(=O)N(C)CC(=O)NCc2ccco2)cc1OC	D2 antagonist 33.7
Cc1ccc(C(=O)CN(C(=O)c2ccc(Cl)cc2)N2C(=O)CCC2=O)cc1	D2 antagonist 31
c1ccc(CNc2ccccn2)cc1	none
c1ccc(-c2ccccc2OCCCN2CCCC2)cc1	none
COc1cccc(OC)c1-c1nn(-c2ncc(C(F)(F)F)cc2Cl)c(=O)o1	D2 antagonist 37.7
COc1ccccc1N(CC(O)Cn1ccnc1C)S(=O)(=O)c1ccccc1 (stereo not drawn)	D2 antagonist 34.3
O=[N+]([O-])c1ccc(Sc2ccncn2)c([N+](=O)[O-])c1	D2 ag-1 inconclusive (no result: D2 ag-2, D2 antagonist, D2 PAM-2)
O=C(c1ccc2c(=O)n(CCc3ccccc3)c(=O)[nH]c2c1)N1CCN(c2ccc(F)cc2)CC1	none
O=C(CNc1cccc([N+](=O)[O-])c1)NCCCc1ccccc1	none
CCCSc1nc(=S)n(Cc2ccccc2)c(C)c1C(C)=O	D2 antagonist 43
C#CCOCCOCCOCCNc1nc(N2CCN(C(=O)[C@H](CCC(=O)O)n3cc(CN)nn3)CC2)nc(N2CCN(C(=O)[C@H](CCCCN)n3cc([C@@H](N)CC(N)=O)nn3)CC2)n1	none (no result: D2 ag-2, D2 antagonist, D2 PAM-2)
CN(Cc1ccccc1)C(=O)Cc1ccccc1	none
CNC(=O)c1nn(-c2ccc(Cl)cc2)ccc1=O	D2 antagonist 33
O=C(NCc1cccc(Cl)c1)c1c2c(nc3ccccc13)C(=O)N(C1CCCCC1)C2	none (no result: D2 ag-1, D2 PAM-1, D2 antagonist)
CCN(CC)S(=O)(=O)c1ccc(C(=O)OCn2c(SC)nnc(C)c2=O)cc1	D2 antagonist 35
Cc1ccc(C#N)c(SCCN2CCCCC2)n1	D2 antagonist 34
OC(COc1ccccc1)CN1CCN(c2ccccc2)CC1 (stereo not drawn)	none (no result: D2 ag-2, D2 antagonist, D2 PAM-2)
CCN(CC)CCn1c(NS(=O)(=O)c2ccc(C)cc2)nc2ccccc21	D2 antagonist 51
COC(=O)Nc1ccc(S(=O)(=O)N2CCCC(C(=O)Nc3cccnc3)C2)cc1 (stereo not drawn)	D2 antagonist 43.4
Cc1cc(OCC(=O)NC(Cc2c[nH]c3ccccc23)C(=O)O)ccc1Cl (stereo not drawn)	none (no result: D2 ag-1, D2 PAM-1, D2 antagonist, D2 PAM-2)
O=C(CN1CCCC1)Nc1ccc(Br)cc1	none
O=C(O)CN1C(=O)NC2(CCOc3ccccc32)C1=O (stereo not drawn)	none
COc1ccc(C2CC(C(F)(F)F)n3nc(C(=O)NCc4c(C)nn(C)c4C)c(Cl)c3N2)cc1 (stereo not drawn)	none
O=C(NCc1ccccc1)c1nc(-c2cccs2)no1	D2 antagonist 36
Cc1nn2c(NCc3ccccn3)c3c(nc2c1-c1ccccc1)CCC3	D2 antagonist 40.2
COCCNCCCOc1ccc(Br)cc1Cl	D2 antagonist 33
COc1ccc(CCNC(=O)Cc2c(C)c3cc4c(C(C)(C)C)coc4c(C)c3oc2=O)cc1OC	none (no result: D2 ag-1, D2 PAM-1, D2 antagonist)
S=C(NCc1ccco1)Nc1ccccc1	D2 antagonist 30.6
